Experimental findings from PubChem BioAssay (EPA / NIEHS) are described below.

Results filed as inconclusive are left out. Active and inactive are the calls of the source. How the source made its calls: active means hit-call score of the fitted dose curve at least 0.9, where 1 is the maximum; inconclusive means response in the unintended direction; inactive means score below 0.9.

The experiment deals with Cellular tumor antigen p53 (Homo sapiens) (UniProt P04637). The experiment in a line: TOX21_p53_BLA_p3_ratio: Tox21 HCT-116 p53 Agonism Beta-lactamase Assay, Ratio, Phase 3 (AID 2283596). The text has this: TOX21_p53_BLA_p3 is a cell-based, single-readout assay that uses HCT116, a human intestinal cell line, […] in a 1536-well plate.TOX21_p53_BLA_p3_ratio is an assay readout measuring reporter gene via receptor activity and designed using inducible reporter (beta lactamase induction) detected with GAL4 b-lactamase reporter gene. The signal is derived from the ratio of cleaved (ch2) to uncleaved (ch1) reporter gene substrate used as the measure of target activity.Data from the assay component TOX21_p53_BLA_p3_ratio was analyzed into 1 assay endpoint. This assay endpoint, TOX21_p53_BLA_p3_ratio, was analyzed in the positive analysis fitting direction relative to DMSO as the negative control and baseline of activity. Using a type of inducible reporter, gain-of-signal activity can be used to understand changes in the reporter gene as they relate to the gene TP53. Furthermore, this assay endpoint can be referred to as a primary readout, because this assay has produced multiple assay endpoints where this ratio serves a reporter gene function to understand target activity. To generalize the intended target to other relatable targets, this assay endpoint is annotated to the DNA binding intended target family, where the subfamily is tumor suppressor.
Cellular tumor antigen p53 (Homo sapiens), sequence (P04637 whole entry, looked up, the tested form may be a part): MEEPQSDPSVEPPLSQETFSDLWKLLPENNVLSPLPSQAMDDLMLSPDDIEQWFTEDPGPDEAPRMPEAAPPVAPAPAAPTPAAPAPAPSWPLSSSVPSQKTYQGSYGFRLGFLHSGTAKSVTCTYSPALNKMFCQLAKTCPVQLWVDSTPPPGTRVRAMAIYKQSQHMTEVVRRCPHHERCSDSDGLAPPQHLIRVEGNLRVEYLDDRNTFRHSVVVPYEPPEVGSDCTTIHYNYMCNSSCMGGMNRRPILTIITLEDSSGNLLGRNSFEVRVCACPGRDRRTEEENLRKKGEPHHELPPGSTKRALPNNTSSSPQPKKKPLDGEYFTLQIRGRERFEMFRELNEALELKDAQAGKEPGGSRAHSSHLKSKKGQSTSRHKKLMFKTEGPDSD
Thawing Method: Place 14 mL of pre-warmed thaw medium into a 15 mL of conical tub. Remove the vial of cells to be thawed from liquid nitrogen and thaw rapidly by placing at 37C in a water bath with gentle agitation for 1-2 minutes. Decontaminate the vial by wiping with 70% ethanol before opening in a biological safety cabinet. Transfer the vial contents drop-wise into 14 mL of thaw medium in a sterile 15-mL conical tub. Centrifuge cells at 900 rpm for 4 minutes and resuspend in thaw medium. Transfer contents to the T75 tissue culture flask containing Thaw Medium and place flask in a humidified 37C/5% CO2 incubator. Switch to growth medium at first passage.Propagation Method: Aspirate medium, rinse once in DPBS, add 0.25% Trypsin/EDTA and swirl to coat the cell evenly. Add an equal volume of Growth Medium to inactivate Trypsin after 2-3 minutes incubation at 37C. Centrifuge cells at 900 rpm for 4 minutes and resuspend in growth medium. Cell should be passage or fed at least twice a week.Assay Protocol: Harvest cells from culture in growth medium and resuspend in assay medium. 2.2 Dispense 4000 cells/5 uL/well into 1536-well black/clear bottom plates using a Multidrop dispenser. After the cells were incubated at 37C for 5 hours, 23 nL of compounds dissolved in DMSO were transferred to the assay plate by a PinTool resulting in a 217-fold dilution. Incubate the plates for 16 hours at 37C, 5% CO2. Add 1 uL of 6X LiveBLAzer FRET B/G (CCF4-AM) Substrate Mixture to each well using a BioRAPTR dispenser and incubate the plates at room temperature for 2 hours. Measure fluorescence intensity at 460 and 530 nm emission and 405 nm excitation by an Envision detector. Data is expressed as the ratio of 460nm/530nm emissions. Add 4 uL of Cell-titer Glo to each well using BioRAPTR and incubate the plates at room temperature for 2 hours. Measure fluorescence intensity by a VewLux plate reader.
Turning to `O=C1CCCC(=O)C1`, the outcome was inactive.
`Oc1ccc(CCNCCCCCCNCCc2ccccc2)cc1O`: the outcome was inactive.
Take `CN1CCN(c2c(F)cc3c(=O)c(C(=O)O)cn4c3c2SCC4)CC1`: the result was inactive.
Regarding `C[C@@H](O)C(=O)O`, the outcome was inactive.
`Cc1ccc(/C(=C\CN2CCCC2)c2ccccn2)cc1`: the outcome was inactive.
As for `CN(C)CC/C=C1\c2ccccc2COc2ccccc21`, the result was inactive.
Consider `O=C1c2ccccc2C(=O)C1c1ccccc1`, for which the result was inactive.
Still for that read-out and setting: the value for `Cc1cc(O)c(Cl)cc1C` was “inactive”.
Turning to `CN1CCN(C2=Nc3ccccc3Sc3ccc(Cl)cc32)CC1`, the result was inactive.
As to `Cc1ncc(COP(=O)(O)O)c(CN)c1O`, the result was inactive.
For `CC(C)NC[C@@H](O)COc1cccc2ccccc12`, the result was inactive.
`CC(=NCc1ccccc1)c1ccccc1O`: the outcome was inactive.
Consider `C#CC(O)CCCCC` (stereo not given), for which the result was inactive.
In the case of `COC(=O)c1cc(C(=O)OC)cc(S(=O)(=O)O)c1`, the outcome was inactive.
Still for that read-out and setting: the value for `Cc1cc(C)cc([N+](=O)[O-])c1` was “inactive”; that for `CC1OCCC1=O` (stereo not given) was “inactive”.
For `CNCC(=O)N[C@@H](CCCN=C(N)N)C(=O)N[C@H](C(=O)N[C@@H](Cc1ccc(O)cc1)C(=O)N[C@H](C(=O)N[C@@H](Cc1cnc[nH]1)C(=O)N1CCC[C@H]1C(=O)N[C@@H](C)C(=O)O)C(C)C)C(C)C`, the outcome was inactive.
With `CCCCCCCC/C=C\CCCCCCCC(=O)OC`, the result was inactive.
Take `CCCCOC(=O)CCS`: the result was inactive.
As to `Cl.Cl.N.N.[Cl-].[Cl-].[Pt+2]`, the outcome was inactive.
For the compound `CC(C)(O)CCC(C)(C)O`, the outcome was inactive.
The same measure, in the same setting: the value for `CC1(C)S[C@@H]2[C@H](NC(=O)C(C(=O)Oc3ccc4c(c3)CCC4)c3ccccc3)C(=O)N2[C@H]1C(=O)O` (stereo not given in full) was “inactive”; that for `O=C1OC(=O)C2CC=CCC12` (stereo not given) was “inactive”; that for `O=C1CCCc2ccccc21` was “inactive”.
Take `COc1ccc(-c2nc3ccc(C4=NNC(=O)CC4C)cc3[nH]2)cc1` (stereo not given): the AC50 was 21.5 µM (active).
On to `C[C@H]1NCc2cc(-c3ccc4c(=O)c(C(=O)O)cn(C5CC5)c4c3OC(F)F)ccc21`, for which the result was inactive.
Still for that read-out and setting: the value for `N=C(N)c1ccccc1` was “inactive”.
In the case of `Cc1c(N=C=O)cccc1N=C=O`, the outcome was inactive.
`OCCOc1ccc(OCCO)cc1`: the outcome was inactive.
For `Oc1cc(O)cc(O)c1`, the outcome was inactive.
The same measure, in the same setting: the value for `CC(CCc1ccc(O)cc1)NCC(O)c1ccc(O)cc1` (stereo not given) was “inactive”.
For the compound `CC(=O)CC(=O)Nc1ccc(S(=O)(=O)O)cc1`, the result was inactive.
Still for that read-out and setting: with `CCCCOC(=O)C(=O)Nc1cccc(-c2nn[nH]n2)c1` the entry was “inactive”; with `Cc1ccc(C(=O)c2ccc(CC(=O)O)n2C)cc1`, “inactive”; with `O=C(CCNNC(=O)c1ccncc1)NCc1ccccc1`, “inactive”.
On the same count and under the same terms, with `CCC1NC(=O)c2cc(S(N)(=O)=O)c(Cl)cc2N1` (stereo not given) the entry was “inactive”.
As for `Cn1nnnc1SCC1=C(C(=O)O)N2C(=O)[C@@H](NC(=O)[C@H](O)c3ccccc3)[C@H]2SC1`, the outcome was inactive.
For `CCOC(=O)CC(=O)C(=O)OCC`, the outcome was inactive.
The same measure, in the same setting: with `COc1cc(C(=O)NCCCCCC(=O)O)cc(OC)c1OC` the entry was “inactive”; with `CCNC(=O)C1CC(C)CCC1C(C)C` (stereo not given), “inactive”.
